PLAP act: activators of human placental alkaline phosphatase; P05187; actives 1.2% (n = 96,000); activation fold at 20 µM; purified PLAP enzyme, luminescent substrate read-out; hits give high values; in the data active = activation fold above about 2
Target sequence (P05187 whole entry, looked up): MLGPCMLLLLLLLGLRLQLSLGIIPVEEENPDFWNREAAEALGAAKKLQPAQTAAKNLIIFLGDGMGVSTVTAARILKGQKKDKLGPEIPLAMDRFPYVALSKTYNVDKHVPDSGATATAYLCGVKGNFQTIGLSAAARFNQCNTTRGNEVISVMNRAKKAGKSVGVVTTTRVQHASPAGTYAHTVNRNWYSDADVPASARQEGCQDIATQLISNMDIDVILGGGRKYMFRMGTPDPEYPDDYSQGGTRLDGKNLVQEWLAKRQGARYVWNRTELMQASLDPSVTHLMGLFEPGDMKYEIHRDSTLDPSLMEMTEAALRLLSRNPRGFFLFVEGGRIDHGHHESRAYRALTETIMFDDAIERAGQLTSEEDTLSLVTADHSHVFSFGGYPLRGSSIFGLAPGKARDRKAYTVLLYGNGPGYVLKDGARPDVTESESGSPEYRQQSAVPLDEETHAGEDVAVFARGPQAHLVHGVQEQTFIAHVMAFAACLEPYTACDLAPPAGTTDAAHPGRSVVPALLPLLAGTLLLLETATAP
CYP2C19 inh: inhibitors of human CYP2C19 | actives 21% (n = 96,000) | inhibition, % at 5 µM | CYP2C19 Supersomes, luciferin-H EGE luminescence, 30 min | P33261 | AID 778;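 active = CYP2C19 inhibition above a set limit at 5 µM in the primary screen, cut at about 50% in these data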
CYP2C9 activ: increases human cytochrome P450 2C9 activity; P11712; recombinant CYP2C9, luciferin-H conversion, luminescence; hits give high values; factor 1 = untreated enzyme, 0 = blocked; activation factor at 5 µM; actives 1.4% (n = 96,000); AID 1024;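 active = activation factor of 2 or more for CYP2C9 at a 5 µM dose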
CYP2C19 act: activators of human cytochrome P450 2C19; P33261; recombinant CYP2C19, luciferin-H EGE luminescence; hits give high values; 0 = fully inhibited enzyme, 1 = untreated enzyme; activation factor at 5 µM; 96,000 tested, under 10 active; AID 1025;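 active = activation factor of at least 2 at 5 µM in the primary screen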
CYP2C9 inh: blocks human cytochrome P450 2C9; P11712; AID 777; CYP2C9 Supersomes, luciferin-H conversion, luminescence; actives 20% (n = 96,000); inhibition, % at 5 µM;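 active = blocking of liver enzyme CYP2C9 beyond about 50% at 5 µM, limit read from the data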
Numbers stand for hits; n = inactive. Hits are enriched below; roughly 31% of the tested compounds scored in any of these assays.

SMILES | PLAP act | CYP2C19 inh | CYP2C9 activ | CYP2C19 act | CYP2C9 inh
COC(=O)c1cc(NS(=O)(=O)c2ccc3c(c2)CCC(=O)N3)cc(C(=O)OC)c1 | n | 68 | n | n | 57
COc1ccccc1OCc1ccc(C(=O)NN)cc1 | n | 62 | n | n | n
COc1ccc(S(=O)(=O)NCC(c2cccnc2)N2CCN(c3ccccc3)CC2)cc1C (configuration not stated) | n | 73 | n | n | 86
COc1ccc(NC(=O)C(=O)NCc2ccncc2)c(OC)c1 | n | 57.4 | n | n | 70.2
CCc1cccc2c(C(=O)CSc3nnc(-c4ccoc4C)n3C)c[nH]c12 | n | 65 | n | n | 53
O=S(=O)(/N=C(/Nc1cc(N2CCOCC2)ncn1)c1ccccc1)c1ccccc1 | n | n | n | n | n
CCOc1cc(CNCCCN2CCOCC2)ccc1OCC(=O)Nc1cccc2ccccc12 | n | n | n | n | n
CCCn1c2ccccc2c2nnc(SCC(=O)OCC)nc21 | n | 66.2 | n | n | n
COc1ccc(S(=O)(=O)N(CC(=O)NCCCN(C)C)c2ccc(C)cc2)cc1OC | n | n | n | n | n
CCOc1ccc(-c2nc(CSCC(=O)N3CCN(c4cccc(OC)c4)CC3)c(C)o2)cc1 | n | 83 | n | n | 94
CC1CCCN(C(=O)CN2C(=O)c3ccccc3C2=O)C1 (configuration not stated) | n | n | n | n | n
Cc1cc(OCC(=O)N2CCCC2)cc(C)c1Cl | n | n | n | n | n
O=C(NCc1ccco1)c1cc2nc(-c3cccs3)cc(C(F)(F)F)n2n1 | n | n | n | n | 56
COc1ccc(OC)c2[nH]c(=O)c(CCNS(=O)(=O)c3ccc(Cl)cc3)cc12 | n | n | n | n | 83.8
CCN(CC(=O)O)S(=O)(=O)c1cc(Cl)ccc1Cl | n | n | n | n | n
Cc1ccc(-c2nc(SCC(=O)N(C)C3CCS(=O)(=O)C3)[nH]c2-c2ccc(C)cc2)cc1 (configuration not stated) | n | n | n | n | n
COc1ccc(OC)c(N/C=C2/CCCCC2=O)c1 | n | n | n | n | 55
Cc1ccc(-c2noc(CCC(=O)NCCc3ccccc3Cl)n2)cc1 | n | n | n | n | n
O=S(=O)(c1ccc(Br)s1)N1CCN(c2ccccn2)CC1 | n | 99 | n | n | 98
COc1ccc2c(C)cc(SCC(=O)N3CCOCC3)nc2c1 | n | 68.5 | n | n | n
Cc1nnc(NC(=O)CSc2nnc(-c3ccoc3C)n2CC(C)C)s1 | n | n | n | n | n
Cc1nn(-c2ccccc2)c2c1C(c1cccnc1)N1C=C(S(=O)(=O)N3CCCCC3)C=CC1=N2 (configuration not stated) | n | n | n | n | n
Fc1ccc(CNc2cnccn2)cc1 | n | n | n | n | n
CCOc1cc(NC(=O)c2cnccn2)c(OCC)cc1NC(=O)c1ccc(OC)cc1 | n | n | n | n | n
Cc1ncc([N+](=O)[O-])n1CCOC(=O)Nc1ccc(Cl)c(Cl)c1 | n | n | n | n | n
SMILES | PLAP act | CYP2C19 inh | CYP2C9 activ | CYP2C19 act | CYP2C9 inh
Cc1cccc(N(CC(=O)NCCSCc2ccco2)S(=O)(=O)c2ccccc2)c1 | n | 68 | n | n | 71
CCOC(=O)c1c(C=O)c(C)n(Cc2ccccc2Cl)c1C | n | 98 | n | n | 94
CN(c1ccc(OCc2nnc(-c3ccccc3)o2)cc1)S(=O)(=O)c1ccccc1 | n | 94 | n | n | 98
CN1CCN(CCCn2cnc3c(=O)oc4ccccc4c32)CC1 | n | n | n | n | n
Cc1cc(C)c(S(=O)(=O)N2CCN(CCO)CC2)c(C)c1 | n | n | 2.3 | n | n
Cc1cccc(-n2c(C)n[nH]c2=S)c1 | n | n | n | n | n
CCn1c2ccccc2c2nnc(SCC(=O)NCCOC)nc21 | n | 55.2 | n | n | n
COC(=O)c1ccccc1NC(=O)c1noc2c1CC(C(C)(C)C)CC2 (configuration not stated) | n | n | n | n | n
N#CC(C(=O)OCc1ccccc1)c1nc2ccccc2nc1N1CCOCC1 (configuration not stated) | n | 50 | n | n | n
